Data as given in PubChem BioAssay AID651965 (National Center for Advancing Translational Sciences (NCATS), 2013).
About 6,400 (1.9%) of roughly 340,000 compounds were called active. Inconclusive results (about 4%) are left out. This excerpt belongs to a sample that is enriched for actives. A number with no mark means an inactive call. The call rests on the fitted dose curve; in most records, active means well fitted falling curve with a large enough effect; inconclusive means small, poorly fitted or top-dose-only effect; inactive means no such curve, though single readings can be large or run the other way.

Biological target: ATP-dependent Clp protease proteolytic subunit (Bacillus subtilis (strain 168)) (UniProt P80244)
Assay: qHTS Assay for Activators of ClpP; further: the source files actives as falling curves though it sought activators and does not explain the sign; nearly all actives have a fitted effect of over 65% in size
Details: purified B. subtilis ClpP, FRET peptide cleavage, 20 min; series mostly up to 57.5 µM; activity change, negative = active: at the top concentration
In short: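 Buffer: 100 mM Tris/HCl pH8, 100 mM KCl, 0.05% low protease BSA, 2.5% glycerol, 0.01% Tween-20. ClpP 10 microg/mL final; 20 min RT; delta FRET normalized to ADEP and DMSO controls.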
Potency means the concentration at half of the fitted maximal effect.

Sequence of ATP-dependent Clp protease proteolytic subunit (Bacillus subtilis (strain 168)) (P80244 whole entry, looked up): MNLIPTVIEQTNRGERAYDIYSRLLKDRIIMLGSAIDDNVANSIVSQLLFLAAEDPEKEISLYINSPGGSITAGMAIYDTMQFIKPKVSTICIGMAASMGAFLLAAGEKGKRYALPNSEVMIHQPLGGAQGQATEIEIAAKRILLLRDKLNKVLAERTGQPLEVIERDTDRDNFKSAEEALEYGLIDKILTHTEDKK

In order of rising “activity change, negative = active” value:
1. O=C(OCc1ccccc1)N1CCC2CC1c1ccc(-c3ccc4c(c3)OCO4)cc12 (centres undefined)  -29.7%
2. CC(C)(C)NC(=O)C(CCc1ccccc1)n1c(=O)c(-c2ccccc2)nc2ccccc21 (centres undefined)  -29.6%
3. CCN1CCCC1Cn1cnc2c([nH]c3cc(OC)ccc32)c1=O (centres undefined)  -28.6%
4. COc1cc2[nH]c(C)c(CCN3CCN(c4ccccc4)CC3)c2cc1OC  -28.6%
5. Fc1ccc2[nH]c3c(N4CCN(Cc5ccc6c(c5)OCO6)CC4)ncnc3c2c1  -28.2%
6. CCc1nc2ccc(C(=O)NCc3ccc(OC)cc3)cn2c1N(CC)Cc1cccc(Br)c1  -26.8%
7. Cc1ccc(CSc2nc3cccnc3n2Cc2ccc(C(=O)NC3CC3)cc2)cc1  -21.3%
8. CCOC(=O)[C@]12CCC=C1N(Cc1cccc3ccccc13)C(=O)[C@H](CC(=O)NCc1cccc(C(F)(F)F)c1)C2  -21.3%
9. COc1cccc(C(NC(C)=O)c2nc(-c3cnc4ccccc4c3)cs2)c1 (centres undefined)  -20.2%
10. Cn1c(Nc2ccc(F)cc2)nc2cc(-c3ccsc3)sc2c1=O  -19.8%
11. Cc1ccc(NC(=O)Nc2nnc(-c3ccncc3)s2)cc1  -17.4%
12. CCc1c(-c2ccc(F)cc2)ncn1Cc1cccc(-c2ccccc2)c1  -16.7%
13. Cc1cccc(CSc2nc3ccncc3n2Cc2ccc(C(=O)O)cc2)c1  -15.8%
14. CC(C)(C)c1ccc(C(=O)C[n+]2cccc3cc(Cl)ccc32)cc1  -13.7%
15. CC1(C(=O)NCC2CCOCC2)Cc2c(-c3cccc(C(N)=O)c3)ccnc2O1 (centres undefined)  -12.4%
16. O=C(NCc1ccc(Cl)cc1)c1cc(=O)nc2sc(-c3ccccc3)nn12  -10.5%
17. ClC/C=C/C[n+]1ccccc1Cl  -7.68%
18. CC(CCc1ccccc1)NC(=O)c1cnc(Cl)c(Cl)c1 (centres undefined)  -7.38%
19. NC(c1csc(NC(=O)Nc2ccccc2Oc2ccccc2)n1)c1ccccc1Cl (centres undefined)  -6.76%
20. O=C(O)c1ccc(Cn2c(SCc3ccc(F)cc3)nc3ccncc32)cc1  -6.24%
21. COC(=O)C1(C(=O)OC)C[C@H](c2ccccc2)N(Cc2ccccc2OC)[C@@H]1c1ccccc1  -5.6%
22. O=C(NCC(c1cccs1)N1CCOCC1)c1cc(-c2ccccn2)nc2ccccc12 (centres undefined)  -5.18%
23. CC1(C(=O)Nc2cccc3cccnc23)CCN1C(=O)CCC1CCCC1 (centres undefined)  -4.78%
24. CC1(C(=O)NS(=O)(=O)c2ccc(C#N)cc2)CCN1C(=O)c1ccc(C2CCCCC2)cc1 (centres undefined)  -4.45%
25. CCOC(=O)c1c(NC(=O)c2ccc(S(=O)(=O)N(CC)CC)cc2)sc2c1CCCCC2  -3.63%
26. COCC(C)NC(=O)c1ccc(-n2nc(C(F)(F)F)cc2-c2cccs2)cc1 (centres undefined)  -3.54%
27. COc1ccc(C(C)(O)c2nc(-c3ccc(C)c(C)c3)cs2)cc1 (centres undefined)  -3.11%
28. Cc1nn(CC(=O)NCCc2ccccc2)c(=O)c2cc3occc3n12  -3.03%
29. Cc1ccc([C@H]2C[C@H](O)[C@@H](n3cc(COC(=O)c4ccccc4)nn3)CN2CC2CCCCC2)cc1  -2.3%
30. CC1(C(=O)NS(=O)(=O)c2ccccc2Cl)CCN1C(=O)c1cccc(F)c1 (centres undefined)  -2.25%
31. O=C(NCc1ccc(F)cc1)c1cc(C2CCCCN2C(=O)c2ccccn2)on1 (centres undefined)  -2.01%
32. CN1C[C@@H](CO)O[C@@H](n2cnc3c(N4CCN(CCO)CC4)ncnc32)C1  -1.83%
33. O=C(NCc1ccc2c(c1)OCO2)c1c(O)nc2sccn2c1=O  -1.8%
34. Cc1cccc(-c2cnc(C(O)c3cc(C)cc(C)c3)[nH]2)c1 (centres undefined)  -1.64%
35. COC(=O)c1c(NC(=O)c2ccc(Cl)c(Cl)c2)sc2c1CCCC2  -1.63%
36. O=C(NCCN1CCOCC1)c1cc(Sc2cccc(Cl)c2)nc2ccccc12  -1.49%
37. Cc1cccc(Cn2c(=O)n(CCC(=O)NCCc3ccc(Cl)cc3)c(=O)c3sccc32)c1  -1.47%
38. CC(C)(C)Cc1c(C2CCCCC2)nc2ccc(Br)cn12  -1.44%
39. O=C(O)C1=C/C(=C/C=[N+]2c3cc(O)c(O[C@H]4OC(CO)[C@@H](O)[C@@H](O)[C@@H]4O)cc3C[C@@H]2C(=O)[O-])C[C@H](C(=O)O)N1 (some centres undefined)  -1.44%
40. Cc1ccc(CN(Cc2cccnc2)C(=S)Nc2cccc(Cl)c2C)cc1  -1.41%
41. C=CCn1c(SCc2ccc(C(=O)NCCO)cc2)nc2ccccc2c1=O  -1.32%
42. C=C1C(=O)OC2C1CCC(C)=CCCC1(C)OC21 (centres undefined)  -0.985%
43. CCCc1c(-c2ccccc2F)ncn1Cc1ccccc1OC  -0.97%
44. CCc1nc2c(OCCOc3ccccc3)cccn2c1N(C)C(=O)c1ccc(OC)cc1  -0.66%
45. CCOC(=O)c1cc(=O)c2ccc(OCc3ccccc3)cc2o1  -0.5%
46. CCOC(=O)C1=C(N)N(c2ccc(C)cc2)C2=C(C(=O)CCC2)C1c1cccs1 (centres undefined)  -0.469%
47. COC(=O)c1c(NC(=O)CSc2nncs2)sc2c1CCCCC2  -0.465%
48. COc1ccc(C(O)C(O)(C(=O)OC(C)C)c2ccc(C)cc2)cc1 (centres undefined)  -0.377%
49. CCOC(=O)C1=CCC(c2ccc(F)cc2)N(S(=O)(=O)c2ccc(C)cc2)C1 (centres undefined)  -0.256%
50. COc1ccc(-c2csc(C(O)c3cccc(Cl)c3)n2)cn1 (centres undefined)  -0.133%
51. C#Cc1ccc(NC(=O)C2(C)CCN2C(=O)Cc2ccc(-c3ccccc3)cc2)cc1 (centres undefined)  0.114%
52. CCOC(=O)c1c(NC(=O)c2cc(-c3ccc(Cl)cc3)on2)sc2c1CCCC2  0.147%
53. CCc1nc2c(OCCOc3ccc(F)cc3)cccn2c1N(C)C(=O)c1ccccc1F  0.272%
54. CCCCOc1ccc(NC(=O)c2cc3c(n(-c4ccc(Cl)cc4)c2=O)CCCC3=O)cc1  0.294%
55. Cc1ccc([C@H]2N[C@]3(CCCN(CC4CCCCC4)C3=O)[C@H]3C(=O)N(Cc4ccccc4)C(=O)[C@@H]23)cc1  0.684%
56. CCCCNC(=O)C[C@@H]1C[C@@]2(C(=O)OCC)CCC=C2N(Cc2cccc3ccccc23)C1=O  0.695%
57. O=C(O)c1ccccc1-c1ccccc1C(=O)NCCc1ccccc1  0.88%
58. CCCCOc1ccc(C(=O)NO)cc1  1.01%
59. COc1cccc(NC(=S)NCc2ccccn2)c1  1.22%
60. COc1ccc(C2Nc3ccccc3C(=O)N2c2ccc(F)cc2)cc1Cn1nnc2ccccc21 (centres undefined)  1.26%
61. O=C(NCc1ccc(F)cc1)c1cc(C2CCCCN2C(=O)c2cccs2)on1 (centres undefined)  1.26%
62. O=c1[nH]c2ccccc2n1C1CCN(CCOc2ccccc2)CC1  1.5%
63. Cc1occc1C(=O)Nc1nnc(C2CCCCC2)s1  1.56%
64. CN(C)C1CN(Cc2cn(Cc3ccccc3)nn2)S(=O)(=O)C1 (centres undefined)  1.81%
65. CC1(C(=O)NS(=O)(=O)C2CC2)CCCN(C(=O)CSc2ccccc2)C1 (centres undefined)  1.92%
66. O=C(Nc1ccc(Cl)cc1)c1csc([C@@H]2O[C@H](CO)[C@H](O)[C@H](O)[C@H]2O)n1  2.06%
67. CCCNC(=O)C1(C)CCN(C(=O)c2ccccc2OC(F)(F)F)C1 (centres undefined)  2.38%
68. CC(C)OCCCNC(=O)c1cc(Sc2ccc(F)cc2)nc2ccccc12  3.39%
69. N#Cc1ccc(C(C(=O)NCc2ccccc2)n2c(=O)c(-c3ccco3)nc3ccccc32)cc1 (centres undefined)  3.44%
70. CCN1CCCC1CNC(=O)c1cc2cc(OC)c(OC)cc2[nH]1 (centres undefined)  3.65%
71. Cc1nn(CC(=O)NCC2CCCO2)c(=O)c2cc3ccccc3n12 (centres undefined)  3.78%
72. Cc1cc(OC(C)C(=O)NC2CC(C)(C)NC(C)(C)C2)c2c(C)cc(=O)oc2c1 (centres undefined)  3.98%
73. CCOC(=O)c1c(-c2ccccc2)oc2ccc(OCC(N)=O)cc12  4%
74. Cc1noc(C)c1-c1ccc(C(=O)NCc2ccncc2)c2occc12  4.3%
75. O=C(Cn1c(=O)nc(-c2ccccc2)c2cc(Cl)ccc21)NCc1ccc(Cl)cc1  4.43%
76. CCc1cc(=O)oc2cc(C)cc(OCC(=O)N3CCC[C@@H]3C(=O)O)c12  4.5%
77. CC1(C(=O)NCc2ccco2)Cc2c(-c3ccc4c(c3)OCO4)ccnc2O1 (centres undefined)  4.97%
78. COc1cccc(C(O)c2ncc(-c3ccc4ccccc4c3)[nH]2)c1 (centres undefined)  5.1%
79. O=C(NCCc1ccccc1)c1cnc2sc(N3CCCC3)nn2c1=O  23.7%
80. COc1ccc(C2Nc3ccc(NC(=O)COC(C)=O)cc3C(=O)N2Cc2ccccc2)cc1COc1ccc(NC(C)=O)cc1 (centres undefined)  61.6%

In the case of `COc1ccc(C2Nc3ccccc3C(=O)N2Cc2ccccc2)cc1Cn1nnc2ccccc21` (centres undefined), the Potency is reported as 35.5 µM (active).
With `COCC(C)NC(=O)c1ccc(Cl)c(Cl)c1` (centres undefined) the Potency was 14.1 µM (active).
In the case of `CCOC(=O)c1cc2c(n(-c3ccc(C)cc3)c1=O)CCCC2=O`, the Potency is reported as 31.6 µM (active).
`CCc1cc(=O)oc2cc(C)cc(OC(C)C(=O)O)c12` (centres undefined) was tested, and the Potency was 3.55 µM (active).
In the case of `O=C(NCCN1CCOCC1)c1cc(-c2cccs2)nc2ccccc12`, the Potency is reported as 28.2 µM (active).
In the case of `CCOC(=O)c1c(NC(=O)c2ccc(Br)o2)sc2c1CCCC2`, the Potency is reported as 31.6 µM (active).
In the case of `COC(=O)c1c(NC(=O)c2cccs2)sc2c1CCCC2`, the Potency is reported as 35.5 µM (active).
In the case of `CCN1CCCC1CNc1ncnc2c1[nH]c1ccc(F)cc12` (centres undefined), the Potency is reported as 28.2 µM (active).
With `CC(C)OCCCNc1ncnc2c1[nH]c1ccc(F)cc12` the Potency was 15.8 µM (active).
`O=C(Cn1c(-c2cccs2)cc2ccccc21)NCCc1ccc(Cl)cc1` was tested, and the Potency was 20 µM (active).
In the case of `O=C(NCc1ccc(Cl)cc1)c1cc2c(nc3sccn32)s1`, the Potency is reported as 31.6 µM (active).
With `COc1ccc(C(C(=O)NCc2ccccc2)n2c(=O)c(-c3ccccc3)nc3ccccc32)cc1` (centres undefined) the Potency was 28.2 µM (active).
For `CCN(CC)c1nn2c(=O)c(C(=O)NCCc3ccccc3)cnc2s1`, the Potency was 28.2 µM (active).
For `Cc1occc1C(=O)Nc1nnc(-c2ccncc2)s1`, the Potency was 31.6 µM (active).
In the case of `CCOC(=O)COc1cc(OCC(=O)OCC)c2c(=O)cc(-c3ccccc3)oc2c1`, the Potency is reported as 28.2 µM (active).
With `COc1cccc(NC(=S)N(Cc2ccc(C)cc2)Cc2ccccn2)c1` the Potency was 28.2 µM (active).
`O=C(O)c1ccc(CSc2nc3cccnc3n2Cc2cccc(F)c2)cc1` was tested, and the Potency was 31.6 µM (active).
With `O=C(NCc1ccc(F)cc1)c1ccc(Cn2c(SCc3ccc(F)cc3)nc3cccnc32)cc1` the Potency was 28.2 µM (active).
`Cc1nn(CC(=O)O)c(=O)c2cc3cc(F)ccc3n12` was tested, and the Potency was 28.2 µM (active).
